# Values joined by “and” are separate entries in the source; they are usually repeats but may differ in a detail not shown here. Identical values can stand only once. Results filed as inconclusive are left out. A call without a number means that no potency is given here. Active and inactive are the calls of the source. Unless noted, calls follow the shape of the dose curve; as a rule, active = well fitted curve in the direction sought with a large enough effect; inconclusive = small, poorly fitted or top-dose-only effect, or another doubt; inactive = no such curve, though single readings can be large; an effect the other way counts as inactive or inconclusive.
# What was measured:
# [1] = qHTS Assay for Lipid Storage Modulators (AID 1519; calls by dose curve); details: Drosophila S3 cells, BODIPY lipid droplet/cell ratio, laser cytometry, cells loaded with oleic acid
# Summary of the method: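 Cells seeded at 5,000 per well were treated with compounds over a concentration series and loaded with oleic acid (400 uM, as added). Lipid droplet fluorescence (488 nm excitation, 500-530 nm channel) was read by laser-scanning cytometry and normalized to 20 uM Triacsin C.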
# [2] = molecular target: DNA repair nuclease/redox regulator APEX1 (Homo sapiens) (UniProt P27695); experiment: qHTS Validation Assay for Inhibitors of the Human Apurinic/apyrimidinic Endonuclease 1 (APE1) (AID 1705;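 also: TAMRA fluorescence gain over two minutes as APE1 cuts a quenched THF abasic duplex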); details: purified APE1 endonuclease activity, fluorescence, titration; series mostly up to 57.1 µM
# DNA repair nuclease/redox regulator APEX1 (Homo sapiens), sequence (P27695 whole entry, looked up): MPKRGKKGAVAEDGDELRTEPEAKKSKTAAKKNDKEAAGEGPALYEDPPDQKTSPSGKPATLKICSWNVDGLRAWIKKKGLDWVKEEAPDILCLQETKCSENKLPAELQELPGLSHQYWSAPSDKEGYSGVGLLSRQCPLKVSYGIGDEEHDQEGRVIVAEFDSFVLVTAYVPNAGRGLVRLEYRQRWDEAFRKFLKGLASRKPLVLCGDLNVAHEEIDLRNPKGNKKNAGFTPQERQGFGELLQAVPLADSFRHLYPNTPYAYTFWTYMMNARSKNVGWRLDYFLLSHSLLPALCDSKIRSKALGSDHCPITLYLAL
# Summary of the method: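 qHTS, 1536-well. APE1 + cpd 15 min RT → 50 nM TAMRA/BHQ-2 THF-abasic dsDNA substrate → kinetic fluorescence, 3 reads/60 s; delta(read3−read1) = reaction progress. No-enzyme buffer = negative control.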
# [3] = Counterscreen for APE1 Inhibitors: Fluorescent Dye Displacement Validation Assay (AID 1707); details: fluorescent dye displacement from DNA; series mostly up to 57.1 µM
# Summary of the method: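 Reaction mixture of 250 nM Thiazole Orange and 50 nM double-stranded abasic-site DNA was dispensed, compounds were pin-transferred, and fluorescence was read at endpoint (480 nm ex, 540 nm em). Reduced fluorescence indicated dye displacement by DNA binding.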
# [4] = molecular target: Endonuclease 4 (Escherichia coli (strain K12)) (UniProt P0A6C1); experiment: Counterscreen for APE1 Inhibitors: qHTS Validation Assay for Inhibitors of Endonuclease IV (AID 1708); details: E. coli endonuclease IV, DNA cleavage fluorescence; series mostly up to 57.1 µM
# Summary of the method: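 Conditions: 2 nM enzyme, 50 nM TAMRA/BHQ-2 substrate, pH 7.5 Tris buffer with 2 mM MgCl2, RT. Compound preincubation 15 min; readout three fluorescence reads 60 s apart, third-minus-first.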
# [5] = qHTS for differential inhibitors of proliferation of Plasmodium falciparum line 7G8 (AID 1815); details: Plasmodium falciparum 7G8 proliferation inhibition; series mostly up to 28.7 µM;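 also: parasite growth measured after three days of incubation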; also: potency is read from the fitted curve at half-maximal effect
# [6] = qHTS for differential inhibitors of proliferation of Plasmodium falciparum line 3D7 (AID 1876); also: potency is read from the fitted curve at half-maximal effect; details: P. falciparum 3D7 proliferation inhibition; series mostly up to 28.7 µM
# [7] = qHTS for differential inhibitors of proliferation of Plasmodium falciparum line D10 (AID 1877); details: series mostly up to 28.7 µM;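 also: parasites grown with compound for 72 h before DNA staining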; also: potency is read from the fitted curve at half-maximal effect
# [8] = qHTS for differential inhibitors of proliferation of Plasmodium falciparum line Dd2 (AID 1882); details: Potency: Plasmodium falciparum Dd2 proliferation inhibition; series mostly up to 28.7 µM; also: nearly all actives have a fitted effect of over 65% in size; also: potency is read from the fitted curve at half-maximal effect
# Summary of the method: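 SYBR Green DNA fluorescence (ex 485, em 535 nm) after overnight lysis quantifies parasite growth; compound exposure lasted 72 h at 37 C on infected red cells at 2.5% hematocrit, 0.3% parasitemia (final). Artemisinin 0.29 uM and vehicle wells define normalization.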
# [9] = Validation of Assay for Modulators of Lamin A Splicing (AID 1459; active = well fitted curve in the direction sought with a large enough effect in the signal ratio; the % refers to the signal ratio;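 also: cells exposed to compound for two days before reading; ratio rise marks activators and ratio drop marks inhibitors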); details: Lamin A splicing dual RFP/GFP fluorescence reporter; series mostly up to 9.22 µM
# Summary of the method: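 HeLa S3 lamin A-EGFP/DsRed2 stable clone, 600 cells/well, Opti-MEM 2% FBS; compounds by pin tool; 48 hrs, 37 °C/5% CO2; Acumen 488 nm scan, objects 10-100 um; GFP/RFP intensity ratio.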
# [10] = qHTS for differential inhibitors of proliferation of Plasmodium falciparum line GB4 (AID 1816); details: Potency: Plasmodium falciparum GB4 proliferation inhibition; series mostly up to 28.7 µM;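 also: parasite growth measured after 72 h incubation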; also: potency is read from the fitted curve at half-maximal effect
# [11] = measured here: cell count channel max response
# [12] = measured here: lipid channel max response
SMILES,"activity change, negative = inhibition ([1]; at 25.7 µM (top of the series))","activity change, negative = inhibition ([1]; at 57.5 µM (top of the series))","max response [1, 11]","max response [1, 12]",outcome [2],outcome [3],outcome [4],Potency [5],Potency [6],Potency [7],Potency [8],outcome [9],Potency [10]
Clc1cccc(Cl)c1NC1=NCCN1,-3.52% (inactive),4.4% (inactive) and 1.2% (inactive),3.68% and -5.77% and -17.1%,-1.31% and -6% and -15.4%,inactive,inactive,inactive,inactive,inactive,inactive,inactive,,
Cc1ccc(N(CC2=NCCN2)c2cccc(O)c2)cc1,1.77% (inactive),11.7% (inactive) and 0.54% (inactive),-12.1% and 5.79% and 62.4%,-8.46% and 20.7% and 65.8%,inactive,inactive,inactive,,,inactive,inactive,inactive,
CCN(CC)CCCC(C)Nc1ccnc2cc(Cl)ccc12 (configuration not stated),,4.83% (inactive),12.7%,21.7%,inactive,inactive,,2.51 µM (active),0.112 µM (active),0.316 µM (active),10 µM (active),inactive,1.78 µM (active)
O=C(O)COCCN1CCN(C(c2ccccc2)c2ccc(Cl)cc2)CC1 (configuration not stated),,5.98% (inactive),4.08%,13.6%,,,,,,,,,
COc1ccc2nc(S(=O)Cc3ncc(C)c(OC)c3C)[nH]c2c1 (configuration not stated),-4.82% (inactive),,6.97%,1.74%,,,,,,,,,
NS(=O)(=O)c1cc2c(cc1Cl)NC=NS2(=O)=O,-2.79% (inactive),7.25% (inactive) and -0.143% (inactive),3.82% and 7.17% and -12.5%,1.14% and 18.5% and -16.5%,inactive,inactive,inactive,inactive,inactive,inactive,inactive,inactive,inactive
CCC(C)N(C)C(=O)c1cc2ccccc2c(-c2ccccc2Cl)n1 (configuration not stated),,,,,inactive,inactive,,7.94 µM (active),,11.2 µM (active),inactive,inactive,12.6 µM (active)
Cc1cnc(NC(=O)C2=C(O)c3ccccc3S(=O)(=O)N2C)s1,,,,,inactive,inactive,inactive,,inactive,inactive,inactive,inactive,
Cc1[nH]c(=O)c(C#N)cc1-c1ccncc1,2.58% (inactive),-0.858% (inactive),-8.19% and -12.8%,-4.74% and -14.2%,inactive,inactive,inactive,inactive,inactive,inactive,inactive,,inactive
NC[C@H](O)c1ccc(O)c(O)c1,,0.534% (inactive),-22.5%,-21.1%,inactive,inactive,inactive,,inactive,inactive,inactive,inactive,inactive
O=C1CCC(N2C(=O)c3ccccc3C2=O)C(=O)N1 (configuration not stated),,4.49% (inactive) and -2.08% (inactive),6.67% and -27.8%,12.7% and -27.8%,inactive,inactive,inactive,inactive,inactive,inactive,inactive,inactive,inactive
NCCCC(N)(C(=O)O)C(F)F (configuration not stated),,,,,inactive,inactive,inactive,inactive,inactive,inactive,inactive,inactive,inactive
CC(=O)Oc1ccccc1C(=O)O,,4.32% (inactive),19.3%,27.8%,inactive,inactive,inactive,inactive,inactive,inactive,inactive,inactive,inactive
N=c1nc(N2CCCCC2)cc(N)n1O,0.0649% (inactive),3.81% (inactive) and 8.57% (inactive),-1.22% and 19% and 16.9%,1.34% and 23.5% and 29.3%,inactive,inactive,inactive,inactive,inactive,inactive,inactive,inactive,inactive
N#Cc1ccc(C(c2ccc(C#N)cc2)n2cncn2)cc1,0.817% (inactive),,-19.8%,-18.7%,,,,,,,,,
N[C@@H]1CONC1=O,-1.13% (inactive) and 2.32% (inactive),0.855% (inactive),-10.2% and -6.54% and 0.81%,-10.7% and -4.08% and 1.58%,inactive,inactive,inactive,inactive,inactive,inactive,inactive,inactive,inactive
CCOC(=O)C1=C[C@]2(CC)CCCN3CCc4c(n1c1ccccc41)[C@@H]32,,-17.2% (inactive),-25.8%,-38.8%,inactive,inactive,inactive,7.08 µM (active),,,,inactive,7.94 µM (active)
CCCCNc1cc(C(=O)O)cc(S(N)(=O)=O)c1Oc1ccccc1,0.496% (inactive),9.35% (inactive) and 0.368% (inactive),0.765% and 10.7% and -18.8%,-1.29% and 24.4% and -13.7%,inactive,inactive,inactive,inactive,inactive,inactive,inactive,inactive,inactive
CCCc1nn(C)c2c(=O)[nH]c(-c3cc(S(=O)(=O)N4CCN(C)CC4)ccc3OCC)nc12,,9.83% (inactive),12.2%,27.6%,,,,,,,,,
CCOC(=O)C1=C[C@@]2(CC)CCCN3CCc4c(n1c1ccccc41)[C@H]32,-1.77% (inactive),,-14.2%,-15.3%,,,,,,,,,
Cc1oncc1C(=O)Nc1ccc(C(F)(F)F)cc1,0.243% (inactive),13.4% (inactive) and -0.067% (inactive),-14.5% and 1.19% and -29.1%,-15.6% and 18.5% and -28.2%,inactive,inactive,inactive,inactive,,inactive,inactive,inactive,inactive
NCCc1ccc(O)c(O)c1,,6.86% (inactive) and 6.19% (inactive) and 1.49% (inactive),7.38% and 3.94% and -27.9%,20.7% and 9.74% and -24.3%,inactive,inactive,inactive,,,,inactive,inactive,
Nc1nc2ccc(OC(F)(F)F)cc2s1,-1.29% (inactive),1.85% (inactive),-7.42% and -26.5%,-8.28% and -25.3%,inactive,inactive,inactive,inactive,inactive,inactive,,,inactive
Nc1ccc(S(=O)(=O)Nc2ccnn2-c2ccccc2)cc1,-1.01% (inactive),14.1% (inactive),-3.22% and 11.1%,-3.23% and 26.2%,inactive,inactive,inactive,inactive,inactive,inactive,inactive,inactive,inactive
